This is an account of results in PubChem BioAssay (EPA / NIEHS).

The structures appear in SMILES notation. Results filed as inconclusive are left out. Activity calls are given as the source filed them. The calls were made as follows, unless noted: active = hit-call score of the fitted dose curve at least 0.9, where 1 is the maximum; inactive = score below 0.9.

Assay [1] concerns the target Paired box protein Pax-6 (Homo sapiens) (UniProt P26367). The assay is described as follows: ATG_Pax6_CIS: Attagene CIS-FACTORIAL HepG2 Assay for human Paired Box 6 (PAX6) (AID 2282956). The conditions noted are these: HepG2 CIS-FACTORIAL PAX6 reporter transcription, RNA readout; actives raise or lower the signal. Put shortly: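 DMSO-referenced bidirectional fits of reporter mRNA fluorescence; HepG2 with transient cis-promoter MRTUs, 24 h post-dose, RT-PCR plus capillary electrophoresis detection.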

The nature of assay [2]: ATG_PXRE_CIS: Attagene CIS-FACTORIAL HepG2 Assay for human Pregnane X Receptor Element (PXRE) (AID 2282957). The conditions noted are these: HepG2 Attagene CIS-FACTORIAL PXRE reporter, mRNA; actives raise or lower the signal. The procedure, abridged:
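Using HepG2 transfected with multiple reporter transcription units, endogenous factor-driven transcription was scored as reporter mRNA after 24 h exposure.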

A short description of assay [3]: ATG_PPRE_CIS: Attagene CIS-FACTORIAL HepG2 Assay for human Peroxisome Proliferator-activated Response Element (PPRE) (AID 2282958). The following applies: HepG2 PPRE cis-element reporter, Attagene transcription factor profiling; actives raise or lower the signal. The procedure, abridged: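 After human HepG2 hepatoma cells were transiently transfected with cis-promoter reporter constructs, they were exposed to test chemicals for 24 hours. Reporter RNA was then reverse-transcribed, PCR-amplified, FAM-labeled, HpaI-digested and quantified by capillary electrophoresis.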

A short description of assay [4]: ATG_RORE_CIS: Attagene CIS-FACTORIAL HepG2 Assay for human RAR-related Orphan Receptor Element (RORE) (AID 2282959). The following applies: HepG2 Attagene cis-factorial RORE reporter, mRNA; actives raise or lower the signal. Put shortly: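 Measured here: transcript induction of a cis-regulated reporter in HepG2 cells transiently transfected via FuGene 6. After 24 h, RNA was processed by RT-PCR and fluorescent capillary electrophoresis; DMSO defined baseline activity.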

A short description of assay [5]: ATG_Sox_CIS: Attagene CIS-FACTORIAL HepG2 Assay for human SRY-box transcription factor (SOX) (AID 2282960). The following applies: HepG2 Attagene cis-factorial SOX reporter, mRNA; actives raise or lower the signal. Put shortly:
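Using transiently transfected HepG2 cells, reporter transcription driven by cis elements was assessed 24 h after dosing. Signal was fluorescence of capillary-separated RT-PCR products, with DMSO defining baseline activity.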

In assay [6] the target is Transcription factor Sp1 (Homo sapiens) (UniProt P08047). The assay is described as follows: ATG_Sp1_CIS: Attagene CIS-FACTORIAL HepG2 Assay for human Specificity Protein 1 (Sp1) (AID 2282961). The following applies: HepG2 Sp1 cis-reporter transcription, actives raise or lower the signal. Put shortly:
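After transient transfection of HepG2 cells with cis-promoter reporter units and 24 h chemical treatment, reporter transcripts were quantified by RT-PCR and capillary electrophoresis fluorescence. Gain- and loss-of-signal fitted against DMSO.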

Assay [7] is described as follows: ATG_SREBP_CIS: Attagene CIS-FACTORIAL HepG2 Assay for human Sterol Regulatory Element Binding (SREBP) (AID 2282962). The following applies: HepG2 Attagene cis-factorial SREBP reporter, mRNA; actives raise or lower the signal. The procedure, abridged:
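In this cis-format assay, HepG2 liver cells express reporters controlled by promoter elements responsive to native transcription factors. Exposure lasts 24 h; reporter mRNA fluorescence from capillary electrophoresis gives the signal, fitted bidirectionally against DMSO.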

Assay [8] concerns the target Signal transducer and activator of transcription 3 (Homo sapiens) (UniProt P40763). Briefly: ATG_STAT3_CIS: Attagene CIS-FACTORIAL HepG2 Assay for human Signal Transducer and Activator of Transcription 3 (STAT3) (AID 2282963). The following applies: HepG2, Attagene cis-factorial STAT3 reporter transcription; actives raise or lower the signal. Put shortly:
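Cis-factorial format: endogenous transcription factors in HepG2 drive transfected reporter units. After 24 h treatment, reporter RNA was reverse-transcribed, amplified, FAM-labelled and HpaI-digested before CE analysis; activity scored in both directions against DMSO.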

Assay [9] is described as follows: ATG_TA_CIS: Attagene CIS-FACTORIAL HepG2 Assay for human TA Basal Promoter (AID 2282964). The following applies: HepG2 Attagene CIS-factorial TA basal promoter reporter; actives raise or lower the signal. The procedure, abridged: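 Fluorescence from labelled RT-PCR reporter fragments, separated by capillary electrophoresis, gives the signal. Cells: HepG2 transiently carrying multiple reporter units, 24 h chemical dosing. Gain or loss relative to DMSO.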

Assay [10] can be described thus: ATG_TCF_b_cat_CIS: Attagene CIS-FACTORIAL HepG2 Assay for human T-Cell-Factor with beta-catenin (TCF/b-cat) (AID 2282965). The following applies: HepG2 TCF/beta-catenin cis-reporter transcription, actives raise or lower the signal. Put shortly:
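Measured: reporter mRNA in HepG2 transiently transfected with cis-promoter reporter units, 24 h after chemical addition. Fitting was bidirectional, DMSO as negative control.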

Assay [11] is described as follows: ATG_TAL_CIS: Attagene CIS-FACTORIAL HepG2 Assay for human TAL Basal Promoter (AID 2282966).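 Also: background control endpoint measuring basal TAL promoter reporter mRNA not a specific factor.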 The following applies: HepG2 Attagene cis-factorial TAL promoter reporter; actives raise or lower the signal. Put shortly: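 After 24 hours of chemical exposure, transfected HepG2 cells yielded RNA that was converted to 6-FAM-labelled, HpaI-digested reporter fragments for capillary electrophoresis. Values derive from bidirectional fitting against DMSO controls.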

Assay [12] is described as follows: ATG_TGFb_CIS: Attagene CIS-FACTORIAL HepG2 Assay for human Transforming Growth Factor (TGF) (AID 2282967). The following applies: HepG2 Attagene CIS TGFb reporter, mRNA transcription; actives raise or lower the signal. The procedure, abridged: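 Bidirectional fitting relative to DMSO gave the endpoint. Underlying data: reporter mRNA from HepG2 cells carrying transiently transfected cis-regulated reporter constructs, harvested 24 h after dosing and analyzed by RT-PCR and capillary electrophoresis.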

Assay [13] in a line: ATG_VDRE_CIS: Attagene CIS-FACTORIAL HepG2 Assay for human Vitamin D Receptor Element (VDRE) (AID 2282968). The conditions noted are these: HepG2 VDRE cis-reporter transcription, actives raise or lower the signal. Put shortly:
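Measures endogenous factor activity through cis-element-driven reporter transcripts in transiently transfected HepG2. Cells are treated 24 h; reporter mRNA is quantified by RT-PCR and capillary electrophoresis; fitting is bidirectional.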

The target in assay [14] is Nuclear receptor subfamily 1 group I member 3 (Homo sapiens) (UniProt Q14994). Briefly: ATG_CAR_TRANS: Attagene TRANS-FACTORIAL HepG2 Assay for human Constitutive Androstane Receptor (CAR) (AID 2282969; active = hit-call score of the fitted dose curve at least 0.9, where 1 is the maximum;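 also: activators raise reporter mRNA above DMSO so AC50 marks induction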). The conditions noted are these: HepG2 Attagene TRANS-FACTORIAL CAR reporter. Put shortly:
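Signal is reporter mRNA induction relative to DMSO, measured 24 h after dosing by RT-PCR with fluorescent primer extension and capillary electrophoresis. Human HepG2 liver cells carried transiently transfected chimeric NR-Gal4/GAL4-UAS reporter constructs.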

Assay [15] deals with Estrogen receptor (Homo sapiens) (UniProt P03372). Briefly: ATG_ERa_TRANS: Attagene TRANS-FACTORIAL HepG2 Assay for human Estrogen Receptor alpha (ERa) (AID 2282970; active = hit-call score of the fitted dose curve at least 0.9, where 1 is the maximum). The following applies: HepG2 Attagene TRANS ERa GAL4 reporter, mRNA. Put shortly: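 Liver-derived HepG2 cells expressing chimeric nuclear receptor-Gal4 proteins from transient transfection were exposed for 24 hours. Gain of reporter mRNA signal versus DMSO, read by capillary electrophoresis of FAM-labelled PCR products, was recorded.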
Estrogen receptor (Homo sapiens), sequence (P03372 whole entry, looked up, the tested form may be a part): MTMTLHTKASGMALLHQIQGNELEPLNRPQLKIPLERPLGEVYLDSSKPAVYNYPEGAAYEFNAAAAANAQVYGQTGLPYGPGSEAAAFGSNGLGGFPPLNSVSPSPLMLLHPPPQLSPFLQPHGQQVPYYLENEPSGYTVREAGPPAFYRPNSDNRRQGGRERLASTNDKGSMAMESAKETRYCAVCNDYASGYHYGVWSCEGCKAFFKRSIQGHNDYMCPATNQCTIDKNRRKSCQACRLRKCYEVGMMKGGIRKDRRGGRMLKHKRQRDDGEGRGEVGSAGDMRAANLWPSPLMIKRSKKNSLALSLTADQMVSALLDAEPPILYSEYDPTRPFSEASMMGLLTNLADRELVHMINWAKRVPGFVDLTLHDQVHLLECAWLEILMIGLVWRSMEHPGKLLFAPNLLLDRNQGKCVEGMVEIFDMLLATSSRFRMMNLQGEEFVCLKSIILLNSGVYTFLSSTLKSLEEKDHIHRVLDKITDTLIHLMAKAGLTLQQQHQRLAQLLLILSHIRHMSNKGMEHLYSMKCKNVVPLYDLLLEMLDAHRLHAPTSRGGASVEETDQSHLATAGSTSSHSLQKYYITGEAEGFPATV

Assay [16] addresses X-box-binding protein 1 (Homo sapiens) (UniProt P17861). Briefly: ATG_Xbp1_CIS: Attagene CIS-FACTORIAL HepG2 Assay for human X-box Binding Protein 1 (XBP1) (AID 2282972). The following applies: HepG2 XBP1 cis-element reporter, Attagene multiplex; actives raise or lower the signal. The procedure, abridged: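 Changes in reporter transcript abundance, read by RT-PCR and capillary electrophoresis, reflect endogenous transcription factor activity. Transfected HepG2 cells received compound for 24 hours; DMSO defined baseline for bidirectional analysis.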

Assay [17] in a line: ATG_M_19_TRANS: Attagene TRANS-FACTORIAL HepG2 Assay for M19 Transcription Factor (Internal Marker) (AID 2282974; active = hit-call score of the fitted dose curve at least 0.9, where 1 is the maximum). The conditions noted are these: HepG2 Attagene TRANS-FACTORIAL M19 internal marker reporter. Put shortly:
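Gain-of-signal in reporter mRNA, relative to DMSO, was scored from capillary electrophoresis fluorescence. HepG2 cells carried transiently transfected multiple reporter transcription units and were incubated with test chemicals for 24 h.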

Assay [18] concerns the target Steroid hormone receptor ERR1 (Homo sapiens) (UniProt P11474). Briefly: ATG_ERRa_TRANS: Attagene TRANS-FACTORIAL HepG2 Assay for human Estrogen-Related Receptor alpha (ERRa) (AID 2282971; active = hit-call score of the fitted dose curve at least 0.9, where 1 is the maximum). The conditions noted are these: HepG2 Attagene TRANS reporter, ERRa transactivation. Put shortly:
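Reporter transcript induction was quantified by RT-PCR and capillary electrophoresis of FAM-labelled, HpaI-cut products after 24 h treatment of HepG2 cells carrying transiently transfected GAL4-UAS reporter units and an exogenous ERRa-Gal4 fusion; activity scored as increase over DMSO.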

Assay [19] has as its target Estrogen-related receptor gamma (Homo sapiens) (UniProt P62508). Briefly: ATG_ERRg_TRANS: Attagene TRANS-FACTORIAL HepG2 Assay for human Estrogen-Related Receptor gamma (ERRg) (AID 2282977; active = hit-call score of the fitted dose curve at least 0.9, where 1 is the maximum;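 also: hits increase reporter signal over DMSO so potencies reflect activators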). The conditions noted are these: HepG2 Attagene TRANS reporter, ERRg transactivation. Put shortly:
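Readout: fluorescent reporter-mRNA fragments resolved by capillary electrophoresis after RT-PCR and HpaI cut. Cells: transiently transfected HepG2 carrying GAL4-UAS reporters driven by exogenous NR-Gal4 chimeras, dosed 24 h. Activity fitted upward relative to DMSO baseline.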

Assay [20] can be described thus: ATG_GAL4_TRANS: Attagene TRANS-FACTORIAL HepG2 Assay for GAL4 (Internal Marker) (AID 2282976; active = hit-call score of the fitted dose curve at least 0.9, where 1 is the maximum). The following applies: HepG2 Attagene TRANS GAL4 internal marker reporter. The procedure, abridged: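 First, HepG2 cells were transfected with reporter units under GAL4-UAS control. Next, they were treated with chemical for 24 h. Finally, RNA was reverse-transcribed, PCR-amplified, FAM-labelled and resolved by capillary electrophoresis, with induction scored against DMSO.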

Nuclear receptor subfamily 1 group I member 3 (Homo sapiens), sequence (Q14994 whole entry, looked up, the tested form may be a part): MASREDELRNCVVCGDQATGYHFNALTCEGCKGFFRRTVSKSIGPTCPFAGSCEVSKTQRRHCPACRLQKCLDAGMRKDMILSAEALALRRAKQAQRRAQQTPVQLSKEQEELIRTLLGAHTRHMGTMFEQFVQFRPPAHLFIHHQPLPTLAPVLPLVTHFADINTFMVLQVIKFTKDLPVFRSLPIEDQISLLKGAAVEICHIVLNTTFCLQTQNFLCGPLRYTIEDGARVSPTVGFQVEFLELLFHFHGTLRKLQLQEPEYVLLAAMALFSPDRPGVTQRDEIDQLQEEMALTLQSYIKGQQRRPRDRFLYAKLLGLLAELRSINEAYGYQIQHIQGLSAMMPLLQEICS
X-box-binding protein 1 (Homo sapiens), sequence (P17861 whole entry, looked up): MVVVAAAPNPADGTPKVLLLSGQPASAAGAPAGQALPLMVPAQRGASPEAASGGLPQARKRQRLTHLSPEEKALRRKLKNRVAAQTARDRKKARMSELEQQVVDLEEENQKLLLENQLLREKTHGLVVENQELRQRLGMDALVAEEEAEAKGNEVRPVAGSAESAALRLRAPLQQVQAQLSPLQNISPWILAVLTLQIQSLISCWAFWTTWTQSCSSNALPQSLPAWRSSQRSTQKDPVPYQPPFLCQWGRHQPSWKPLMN
Transcription factor Sp1 (Homo sapiens), sequence (P08047 whole entry, looked up): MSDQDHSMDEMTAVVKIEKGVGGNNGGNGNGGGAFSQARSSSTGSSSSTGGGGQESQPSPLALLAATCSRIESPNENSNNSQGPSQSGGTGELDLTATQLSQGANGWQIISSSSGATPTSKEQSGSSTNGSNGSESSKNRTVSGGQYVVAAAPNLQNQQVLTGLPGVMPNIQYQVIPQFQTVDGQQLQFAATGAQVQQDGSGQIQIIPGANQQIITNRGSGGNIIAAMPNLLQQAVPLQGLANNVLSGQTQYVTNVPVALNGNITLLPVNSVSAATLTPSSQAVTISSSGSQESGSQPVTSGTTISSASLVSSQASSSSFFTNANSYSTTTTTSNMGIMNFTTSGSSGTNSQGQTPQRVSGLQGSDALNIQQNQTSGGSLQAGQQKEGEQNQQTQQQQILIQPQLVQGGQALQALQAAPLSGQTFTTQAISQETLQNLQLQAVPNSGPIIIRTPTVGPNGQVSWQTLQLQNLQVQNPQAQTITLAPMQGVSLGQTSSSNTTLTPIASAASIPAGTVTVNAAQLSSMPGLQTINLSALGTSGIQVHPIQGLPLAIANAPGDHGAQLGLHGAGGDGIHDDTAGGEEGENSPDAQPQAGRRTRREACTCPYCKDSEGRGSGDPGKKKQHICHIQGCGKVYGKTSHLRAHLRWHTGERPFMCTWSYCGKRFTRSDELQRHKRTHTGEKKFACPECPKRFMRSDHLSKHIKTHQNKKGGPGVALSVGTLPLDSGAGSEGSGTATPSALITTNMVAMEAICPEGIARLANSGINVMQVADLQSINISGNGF
Signal transducer and activator of transcription 3 (Homo sapiens), sequence (P40763 whole entry, looked up): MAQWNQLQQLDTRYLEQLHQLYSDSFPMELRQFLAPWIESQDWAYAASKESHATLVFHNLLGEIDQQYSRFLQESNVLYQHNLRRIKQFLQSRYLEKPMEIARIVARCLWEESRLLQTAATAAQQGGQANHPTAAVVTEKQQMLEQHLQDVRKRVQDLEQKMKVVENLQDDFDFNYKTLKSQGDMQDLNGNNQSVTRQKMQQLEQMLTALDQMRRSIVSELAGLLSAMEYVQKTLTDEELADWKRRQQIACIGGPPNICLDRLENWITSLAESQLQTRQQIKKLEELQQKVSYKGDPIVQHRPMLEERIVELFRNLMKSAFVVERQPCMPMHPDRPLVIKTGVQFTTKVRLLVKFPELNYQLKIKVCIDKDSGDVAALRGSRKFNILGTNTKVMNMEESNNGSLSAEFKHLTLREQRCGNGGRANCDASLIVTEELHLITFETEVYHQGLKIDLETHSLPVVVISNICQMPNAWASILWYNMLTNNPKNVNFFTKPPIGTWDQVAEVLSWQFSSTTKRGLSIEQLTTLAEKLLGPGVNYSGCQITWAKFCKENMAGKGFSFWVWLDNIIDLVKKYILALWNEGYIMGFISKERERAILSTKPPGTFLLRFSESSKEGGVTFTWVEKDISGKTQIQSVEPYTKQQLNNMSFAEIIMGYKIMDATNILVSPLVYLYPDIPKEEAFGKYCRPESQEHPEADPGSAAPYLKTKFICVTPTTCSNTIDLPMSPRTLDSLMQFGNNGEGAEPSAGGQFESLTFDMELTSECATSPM
Paired box protein Pax-6 (Homo sapiens), sequence (P26367 whole entry, looked up): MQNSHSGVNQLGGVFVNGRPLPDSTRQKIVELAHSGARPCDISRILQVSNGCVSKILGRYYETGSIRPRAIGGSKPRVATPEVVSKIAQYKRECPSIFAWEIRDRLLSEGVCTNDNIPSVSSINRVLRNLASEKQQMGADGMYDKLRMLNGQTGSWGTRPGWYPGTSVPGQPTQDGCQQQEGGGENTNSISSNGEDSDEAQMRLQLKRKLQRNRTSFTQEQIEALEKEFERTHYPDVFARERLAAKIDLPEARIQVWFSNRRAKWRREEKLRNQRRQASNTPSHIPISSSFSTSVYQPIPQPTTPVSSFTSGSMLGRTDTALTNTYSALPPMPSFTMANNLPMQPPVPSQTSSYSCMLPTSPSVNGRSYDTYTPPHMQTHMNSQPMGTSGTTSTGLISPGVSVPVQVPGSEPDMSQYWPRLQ
Estrogen-related receptor gamma (Homo sapiens), sequence (P62508 whole entry, looked up, the tested form may be a part): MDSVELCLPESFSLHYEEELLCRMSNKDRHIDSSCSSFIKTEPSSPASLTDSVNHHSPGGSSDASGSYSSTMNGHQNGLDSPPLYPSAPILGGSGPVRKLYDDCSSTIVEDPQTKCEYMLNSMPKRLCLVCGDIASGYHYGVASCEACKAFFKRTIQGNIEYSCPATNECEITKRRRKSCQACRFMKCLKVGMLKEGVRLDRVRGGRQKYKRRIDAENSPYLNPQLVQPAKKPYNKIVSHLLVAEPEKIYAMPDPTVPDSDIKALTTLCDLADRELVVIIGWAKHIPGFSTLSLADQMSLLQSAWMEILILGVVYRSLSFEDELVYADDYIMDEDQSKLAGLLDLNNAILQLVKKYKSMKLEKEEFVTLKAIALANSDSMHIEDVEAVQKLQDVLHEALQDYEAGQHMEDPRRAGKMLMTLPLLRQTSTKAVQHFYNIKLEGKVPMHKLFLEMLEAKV
Steroid hormone receptor ERR1 (Homo sapiens), sequence (P11474 whole entry, looked up, the tested form may be a part): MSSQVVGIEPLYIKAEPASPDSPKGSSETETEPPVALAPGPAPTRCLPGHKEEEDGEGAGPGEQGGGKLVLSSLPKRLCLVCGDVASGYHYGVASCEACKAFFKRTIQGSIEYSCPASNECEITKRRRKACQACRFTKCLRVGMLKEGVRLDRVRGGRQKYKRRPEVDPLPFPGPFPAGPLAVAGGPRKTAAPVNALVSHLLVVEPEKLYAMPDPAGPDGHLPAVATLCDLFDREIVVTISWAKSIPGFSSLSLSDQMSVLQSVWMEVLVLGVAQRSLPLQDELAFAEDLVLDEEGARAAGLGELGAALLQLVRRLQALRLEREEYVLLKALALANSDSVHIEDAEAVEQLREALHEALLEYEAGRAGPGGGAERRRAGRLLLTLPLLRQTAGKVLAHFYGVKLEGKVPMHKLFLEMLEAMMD

Broadly, the AC50 is the concentration at which the activity in the assay is half-maximal. With `COC(=O)c1cc(Cl)ccc1[N+](=O)[O-]`, the result in assay [1], in assay [3], in assay [4], in [5], in assay [6] and in [7] was inactive. Moreover, the compound was called inactive in assay [8], in assay [9], in [10], in assay [11], in [12] and in assay [13]. The result in [14], in assay [15], in assay [16] and in [17] was inactive. For the same compound, in [2], the AC50 was 76.1 µM (active).

`CC(C)(C)C(=O)CCc1ccc(Cl)cc1`: the call in [1], in assay [3], in assay [4], in assay [5], in assay [6] and in assay [7] was inactive. Further, the result in [8], in [9], in assay [10], in [11], in [12] and in assay [14] was inactive. For the same compound, the compound was called inactive in assay [18] and in assay [16]. The values for the AC50 in assay [2], in assay [13] and in assay [15] were 9.79 µM (active), 41.2 µM (active) and 17.7 µM (active), respectively.

Take `O=C(OCC1CCC2OC2C1)C1CCC2OC2C1` (configuration not stated): the outcome in assay [1], in [2], in assay [3], in assay [4], in [5] and in [6] was inactive. Moreover, the outcome in assay [7], in assay [8], in assay [9], in [10], in assay [11] and in assay [12] was inactive. For the same compound, the compound was classed as inactive in assay [13], in assay [14] and in assay [16].

In the case of `Nc1ccc(-c2ccc(F)cc2)cc1`, the call in assay [1], in assay [3], in assay [4], in assay [5], in [6] and in assay [7] was inactive. The outcome in assay [8], in [9], in [10], in [11], in [12] and in [13] was inactive. Besides, the call in assay [16], in assay [17] and in assay [19] was inactive. The values for the AC50 in [2] and in assay [15] were 27.4 µM (active) and 26.9 µM (active), respectively.

For the compound `CC(=O)OCCC1CCCCC1`, the compound was classed as inactive in assay [1], in assay [3], in assay [4], in [5], in assay [6] and in assay [7]. Further, the outcome in assay [8], in assay [9], in assay [10], in assay [11], in assay [12] and in [13] was inactive. Further, the result in assay [14], in assay [15], in [16] and in assay [17] was inactive. Moreover, the AC50 in assay [2] is 31.8 µM (active).

Take `Nc1ccc2cc3ccccc3cc2c1`: the outcome in [1], in assay [3], in [4], in assay [5], in [6] and in assay [7] was inactive. Further, the call in assay [8], in [9], in [10], in [11], in [12] and in assay [13] was inactive. In addition, the compound was called inactive in [14], in assay [16] and in assay [20]. Moreover, the figures for the AC50 in [2] and in assay [15] were 13.2 µM (active) and 6.94 µM (active), respectively.

Take `CC(=O)OCC(=O)[C@@]12N=C(C)O[C@@H]1C[C@H]1[C@@H]3CCC4=CC(=O)C=C[C@]4(C)[C@H]3[C@@H](O)C[C@@]12C`: the result in assay [1], in assay [3], in assay [4], in assay [5], in [6] and in assay [7] was inactive. Further, the compound was called inactive in assay [8], in assay [9], in [10], in [11], in assay [12] and in [15]. Also, the result in [16], in assay [17] and in [20] was inactive. Besides, the AC50 was 17.6 µM (active) in assay [2] and 25 µM (active) in assay [13].
